From PubChem BioAssay (Tox21)
Several values for one entry are separate records, joined by “and”; a condition that tells them apart may be missing. Equal entries are not always repeated. Results filed as inconclusive are left out. A call without a number means that no potency is given here. A number with no mark means an inactive call. Activity calls are given as the source filed them. The call rests on the fitted dose curve.

Assay: qHTS assay to identify small molecule antagonists of the sonic hedgehog signaling (Shh) pathway (AID 1259369); further: nearly all actives have a fitted effect of over 45% in size
Details: NIH/3T3 Gli1-Luc reporter, Shh antagonist, luminescence 24 h; series mostly up to 92.4 µM
Source text: U.S. Tox21 Program National Center for Advancing Translational Sciences [NCATS] NIH Chemical Genomics Center [NCGC] U.S. Environmental Protection Agency [EPA] National Institutes of Environmental Health Sciences [NIEHS] National Toxicology Program [NTP] U.S. Food and Drug Administration [FDA] Tox21 Assay Overview: The sonic hedgehog (Shh) pathway is essential for normal embryonic development. Dysregulation of the Shh pathway can cause severe developmental defects in organs. Therefore chemicals that interfere with the pathway are potential developmental toxicants. A cell line designated 3T3Gli1-Luc (DMB/OARSA/CFSAN/FDA, Laurel, MD), a NIH/3T3 derived clone containing stably integrated Gli1-Luc reporter is used to detect chemical interference of the Shh pathway, by changes in the expression of the firefly Luc gene under the control of the Gli1 transcriptional response element. This cell line was used to screen Tox21 libraries for identifying and prioritizing the potential developmental toxicants that interfere Shh pathway. Conditioned medium-stimulated mode was used to screen for chemicals inhibiting Shh signaling.
Tox21 Assay Protocol Summary: 3T3 Gli1-Luc cells were dispensed at 2,000 per well in 5uL of culture medium into white solid bottom 1536-well plates (Greiner Bio-One, Monroe, NC) using a Multidrop Combi (Thermo Scientific, Waltham, MA) dispenser. The assay plates were incubated at 37 C and 5% CO2 for 4hr, and then 23nL of compounds dissolved in DMSO and positive control were transferred using a Pintool station (Wako, San Diego, CA). The compound transfer was followed by the addition of 1ul conditioned medium or assay buffer using two separate tips of Flying Reagent Dispenser (FRD, Aurora Discovery, San Diego, CA). The assay plates were incubated at 37C and 5% CO2 for 24hr. For luciferase read, 4uL of Amplite Luciferase reporter gene assay reagent (AAT Bioquest, Inc. Sunnyvale, CA) was added to each well of the assay plates using FRD and incubated at room temperature for 30min. The luminescence signal was measured using a ViewLux plate reader (Perkin Elmer, Shelton, CT).
Potency means the concentration at half of the fitted maximal effect.

Compound	Potency	activity change, negative = inhibition
O=c1[nH]cnc2ccccc12	inactive	
CCCCCCCCCC(=O)OCC	inactive	
Nc1ccc(C(=O)N2CC3CC(CN(Cc4ccccc4)C3)C2)cc1	inactive	
COc1ccccc1OC(=O)Oc1ccccc1OC	inactive	
CC(=O)N(O)CCCCCNC(=O)CCC(=O)N(O)CCCCCNC(=O)CCC(=O)N(O)CCCCCN	inactive	
CCCCCC/C=C/C=O	inactive	
c1ccc(CNCc2ccccc2)cc1	inactive	
CC(O)C1CCCCC1 (stereo not given)	inactive	
CC(=O)O[C@H]1C[C@@H]2CC[C@@H]3[C@H](CC[C@@]4(C)[C@H]3C[C@H]([N+]3(C)CCCCC3)[C@@H]4OC(C)=O)[C@@]2(C)C[C@@H]1N1CCCCC1	inactive	
CCCC[C@H]1CN(CC2CCOCC2)C(=O)OC12CCN(C1(C)CCN(C(=O)c3c(C)ncnc3C)CC1)CC2	inactive	
CC[C@H](C)[C@@H](C(=O)O)n1sc2ccccc2c1=O	27.3 µM (active)	
CC(=O)/C=C/C1C(C)=CCCC1(C)C (stereo not given)	inactive	
C1=Cc2ccccc2C1	inactive	
CCOC(=O)C1=NN(c2ccccc2)C(=O)C1	inactive	
O=C(CCN1CCN2CCCC2C1)N1c2ccccc2Sc2ccc(Cl)cc21 (stereo not given)		-18.5% [at 19 µM]
Cc1cccc(Oc2ccccc2)c1	inactive	
O=C(CC(=O)c1ccccc1)c1ccccc1	inactive	
N#CCCNCCC#N	inactive	
CC(C)NCC(O)c1cc(O)cc(O)c1 (stereo not given)	inactive	
O=CNc1ccccc1	inactive	

Compound	Potency	activity change, negative = inhibition
CCCCCOC(=O)COc1cc(N2C(=O)C3=C(CCCC3)C2=O)c(F)cc1Cl	inactive	
CCC(=O)OC(C)(C)C1CC=C(C)CC1 (stereo not given)	inactive	
Cc1cc(O)ccc1N	17.3 µM (active)	
Cn1sccc1=O	12.2 µM (active) and 3.06 µM (active)	
CCN(CC)CCc1nc(-c2ccccc2)no1	inactive	
NCCCN(CCO)CCO	inactive	
O=C(O)[C@@H]1[C@H]2C[C@H]3c4[nH]c5ccccc5c4CCN3C[C@@H]2CC[C@@H]1O	inactive	
CC(C)c1cccc(C(C)C)c1NC(=O)NS(=O)(=O)c1cc(C(C)(C)O)co1	inactive	
CC(=O)/C(C)=C/C1C(C)=CCCC1(C)C (stereo not given)	inactive	
N#CCc1cccc(C(F)(F)F)c1	inactive	
O=C1Nc2cc(Cl)ccc2Oc2ccccc21	inactive	
CC(=O)OCCc1ccccc1	inactive	
O=S1(=O)N=C(O)c2ccccc21	inactive	
CN1CCC(=C2c3ccccc3CCc3sccc32)CC1	2.98 µM (active)	
Cc1ccc(C(=O)C(C)CN2CCCCC2)cc1 (stereo not given)	inactive	
CCCCOCCOCCOCCOCCO	inactive	
CCCCOC(=O)c1ccccc1C(=O)OCC(CC)CCCC (stereo not given)	inactive	
Cc1occc1S	inactive	
Cn1c(=O)c2c(ncn2CC(O)CO)n(C)c1=O (stereo not given)	inactive	
COC(=O)C(C)=O	inactive	
